Z-score and composite z-score data for eight compounds are collected here from PubChem BioAssay.

The source made the active and inactive calls. Unless noted, no rule for the calls is given here.

A short description of assay [1]: compound effects on lung adenocarcinoma cell viability – A549, calcein-AM fluorescence, 48 h, basal, profiling panel (AID 1162). Also: test concentration not given here. The following applies: higher = more signal.
Assay [2] can be described thus: compound effects on differentiated 3T3-L1 adipocyte viability – cell-based, 3T3-L1 adipocytes, calcein-AM fluorescence, 48 h, basal, profiling panel (AID 1163). Also: test concentration not given here. The following applies: 3T3-L1 adipocytes viability, higher = more signal.
Assay [3] is described as follows: compound effects on hepatocellular carcinoma cell viability – HepG2, calcein-AM fluorescence, 48 h, basal, profiling panel (AID 1164). Also: test concentration not given here. Conditions: higher = more signal.
Assay [4] is described as follows: compound effects on multiple myeloma cell viability – MM1S, calcein-AM fluorescence, 48 h, basal, profiling panel (AID 1165). Also: test concentration not given here. Conditions: higher = more signal.
Assay [5] in a line: calcein-AM signal in unstimulated myeloma cells – cell-based, calcein-AM fluorescence, 48 h, PK04 Diversity Set, profiling panel (AID 1166).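 Also: cells grown under basal conditions without added stimulus; test concentration not given here.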 Conditions: RPMI8226 myeloma viability, higher = more signal.
Assay [6] is described as follows: JC-1 mitochondrial signal, unstimulated HepG2 cells – cell-based, JC-1 fluorescence, 24 h, 100 nL compound, profiling panel (AID 1167). Also: test concentration not given here. The following applies: HepG2 mitochondrial potential, higher = more signal.
A short description of assay [7]: JC-1 mitochondrial signal, unstimulated adipocytes – cell-based, JC-1 fluorescence, 3T3-L1 adipocytes, 24 h, 100 nL compound, profiling panel (AID 1168). Also: test concentration not given here. Conditions: JC-1 mitochondrial fluorescence, higher = more signal, called active from +8 up or from −8 down.
The nature of assay [8]: JC-1 mitochondrial signal, unstimulated myeloma cells – cell-based, JC-1 fluorescence, RPMI8226, 24 h, 100 nL compound, profiling panel (AID 1169). Also: test concentration not given here. Conditions: JC-1 mitochondrial potential fluorescence, higher = more signal.
A short description of assay [9]: JC-1 mitochondrial signal, unstimulated MM1S myeloma – cell-based, JC-1 fluorescence, 24 h, 100 nL compound, profiling panel (AID 1170). Also: test concentration not given here. Conditions: MM1S mitochondrial potential, higher = more signal.
The nature of assay [10]: resazurin metabolic signal in A549 cells – cell-based, resazurin fluorescence, 24 h, PK04 Diversity Set, profiling panel (AID 1171). Also: test concentration not given here. Conditions: A549 viability, higher = more signal, called active from +8 up or from −8 down. On the technique in general: The colour change of resazurin is a common sign of viable cells or microbes.
A short description of assay [11]: resazurin metabolic signal in HepG2 cells – cell-based, resazurin fluorescence, 24 h, PK04 Diversity Set, profiling panel (AID 1172). Also: test concentration not given here. Conditions: HepG2 viability, higher = more signal.
The nature of assay [12]: budding yeast growth changes without added modifier – OD600, strain BY4716, 24 h, basal condition, primary screen (AID 1173). Conditions: S. cerevisiae BY4716 growth, OD600, 24 h; higher = more signal, called active from +8 up or from −8 down.
Assay [13] is described as follows: viability profiling in MM1S myeloma cells – cell-based, resazurin fluorescence, basal, 24 h, PK04 Diversity Set, profiling panel (AID 1174). Also: test concentration not given here. The following applies: higher = more signal, called active from +8 up or from −8 down.
In assay [14] the target is Dihydroorotate dehydrogenase (quinone), mitochondrial (Plasmodium falciparum (isolate 3D7)) (UniProt Q08210). Briefly: inhibition of P. falciparum DHODH – biochemical, C-terminal His tag, absorbance 600 nm, primary screen (AID 1175).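 Also: recombinant parasite enzyme with a five histidine tag at its C terminus; test concentration not given here.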 The following applies: PfDHODH enzyme, DCIP absorbance 600 nm; higher = more signal, called active from +8 up or from −8 down.
Sequence of Dihydroorotate dehydrogenase (quinone), mitochondrial (Plasmodium falciparum (isolate 3D7)) (Q08210 whole entry, looked up): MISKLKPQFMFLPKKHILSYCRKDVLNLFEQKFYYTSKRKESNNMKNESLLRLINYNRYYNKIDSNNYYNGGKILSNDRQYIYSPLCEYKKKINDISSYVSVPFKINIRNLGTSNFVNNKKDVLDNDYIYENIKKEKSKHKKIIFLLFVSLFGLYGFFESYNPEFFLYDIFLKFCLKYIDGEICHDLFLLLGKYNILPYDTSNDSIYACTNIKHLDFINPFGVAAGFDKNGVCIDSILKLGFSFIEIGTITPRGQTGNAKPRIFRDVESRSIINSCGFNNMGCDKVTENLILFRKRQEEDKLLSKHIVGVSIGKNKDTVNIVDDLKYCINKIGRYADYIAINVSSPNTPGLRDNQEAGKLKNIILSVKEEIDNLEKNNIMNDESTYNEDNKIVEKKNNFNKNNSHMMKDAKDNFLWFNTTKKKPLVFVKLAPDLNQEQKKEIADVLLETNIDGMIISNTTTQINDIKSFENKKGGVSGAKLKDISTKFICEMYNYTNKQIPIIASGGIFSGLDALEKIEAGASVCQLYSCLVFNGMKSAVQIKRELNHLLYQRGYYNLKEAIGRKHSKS
Assay [15] is described as follows: inhibition of PAO1 biofilm formation – strain PAO1, LB-PBS medium, absorbance 600 nm, primary screen (AID 1176). Also: test concentration not given here. Conditions: P. aeruginosa PAO1 growth/biofilm, A600, 12 h; higher = more signal.
A short description of assay [16]: growth modulation of vineyard yeast isolate – strain RM11-1a, OD600, basal, 24 h, primary screen (AID 1177).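 Also: cultures grown under basal conditions with no added stressor; test concentration not given here.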 Conditions: S. cerevisiae RM11-1a growth, OD600, 24 h; higher = more signal, called active from +8 up or from −8 down.
Assay [17] is described as follows: growth of efflux-deficient E. coli DRC39 – strain DRC39, OD650, 24 h, E. coli filamentation inducers, primary screen (AID 1178).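 Also: growth measured as culture turbidity by optical density at 650 nm; test concentration not given here.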 The following applies: E. coli DRC39 acrAB, higher = more signal, called active from +8 up or from −8 down.
Assay [18] can be described thus: growth of efflux-deficient E. coli DRC39 – strain DRC39, OD650, 48 h, E. coli filamentation inducers, primary screen (AID 1179).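 Also: screen aims at cell division blockers that make cells filament.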 The following applies: E. coli DRC39 delta-acrAB growth, higher = more signal, called active from +8 up or from −8 down.
Assay [19] is described as follows: viability profiling in RPMI8226 myeloma cells – cell-based, resazurin fluorescence, basal, 24 h, PK04 Diversity Set, profiling panel (AID 1180).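 Also: RPMI8826 multiple myeloma cell line at 5000 cells per well; test concentration not given here.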 Conditions: higher = more signal.
Assay [20] addresses E3 ubiquitin-protein ligase XIAP (Homo sapiens) (UniProt P98170). Description: small molecules binding XIAP protein – biophysical, small-molecule microarray, fluorescence 635 nm, primary screen (AID 1181).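 Also: score merges 667 nm emission and signal to noise over triplicate slides.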 Conditions: higher = more signal.

Sequence of E3 ubiquitin-protein ligase XIAP (Homo sapiens) (P98170 whole entry, looked up): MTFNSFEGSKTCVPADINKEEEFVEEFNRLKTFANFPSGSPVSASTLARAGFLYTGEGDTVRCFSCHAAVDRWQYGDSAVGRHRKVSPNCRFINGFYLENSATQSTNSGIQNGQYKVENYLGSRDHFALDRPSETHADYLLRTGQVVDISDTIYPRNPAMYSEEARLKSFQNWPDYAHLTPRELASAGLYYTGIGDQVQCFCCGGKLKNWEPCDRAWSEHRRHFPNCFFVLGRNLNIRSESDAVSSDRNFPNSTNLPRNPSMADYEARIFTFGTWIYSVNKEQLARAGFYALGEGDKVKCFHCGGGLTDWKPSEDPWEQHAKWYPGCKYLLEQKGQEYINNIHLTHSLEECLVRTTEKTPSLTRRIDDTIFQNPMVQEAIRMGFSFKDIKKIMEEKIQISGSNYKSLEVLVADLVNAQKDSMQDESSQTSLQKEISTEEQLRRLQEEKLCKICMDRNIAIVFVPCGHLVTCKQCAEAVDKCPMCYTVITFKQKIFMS

In the case of `O=C(NCCO)C1=C[C@H](Oc2ccccc2I)[C@@H](O)[C@H](N(Cc2ccco2)C(=O)Cc2ccccc2)C1`, the z-score in assay [1] was -0.22; in assay [2] it was 1.31; in [3], -0.902; in [4] it was 0.426; in [5], -1.94; in assay [6] it was -0.217. Besides, the z-score in [7] is -0.166 (inactive); in [8] it was -0.084; in assay [9], 0.559; in assay [10], -1.35 (inactive); in assay [11], -1.23; in [12] it was -0.279 (inactive). The z-score in [13] is -0.123 (inactive); in assay [15], -0.848 (inactive); in assay [16], 0.552 (inactive); in assay [17], -0.49 (inactive); in assay [18] it was -0.666 (inactive); in assay [19], -0.328. The composite z-score was 1.06 (inactive) in assay [14] and -0.052 in [20].
For the compound `CC(C)N1C(=O)c2ccccc2[C@](C)(C(=O)NCCN2CCOCC2)[C@@H]1c1ccc(CO)cc1`, the z-score in assay [1] was -0.291; in assay [2] it was -0.748; in [3], 0.458; in assay [4] it was -1.69; in [5], 0.0409; in [6], 0.916. Further, the z-score in [7] is -0.537 (inactive); in [8], 1; in [9], -0.0545; in [10], 0.0569 (inactive); in assay [11] it was 0.0412; in assay [12] it was 0.567 (inactive). The z-score in [13] was -0.139 (inactive); in [15], 0.484 (inactive); in [16], 1.41 (inactive); in [17], -0.0268 (inactive); in assay [18], -0.582 (inactive); in assay [19], -0.44. The composite z-score in assay [14] was 1.11 (inactive); in assay [20] it was 0.126.
`C=CCC(OC(C)=O)[C@@H]1[C@@H](N(Cc2ccc(-c3ccccc3)cc2)C(=O)Cc2ccc(OC)cc2)c2cc(OCCCO)ccc2N1C(=O)Cc1ccc2ccccc2c1` (stereo not given in full): the z-score in [1] was 0.247; in assay [2], 0.358; in assay [3], 0.71; in assay [4], -0.391; in assay [5], -0.252; in assay [6] it was 1.25. For the same compound, the z-score in [7] was -1.73 (inactive); in [8] it was 0.158; in assay [9] it was 0.338; in assay [10], -0.599 (inactive); in assay [11], -0.978; in [12] it was -0.34 (inactive). For the same compound, the z-score was -0.541 (inactive) in assay [13]; 0.562 (inactive) in assay [15]; -0.726 (inactive) in assay [16]; -0.39 (inactive) in assay [17]; -0.851 (inactive) in assay [18]; -0.798 in assay [19]. Also, the composite z-score in [14] was 0.0513 (inactive); in assay [20] it was 0.098.
Take `CCCC[C@@H]1C[C@H]1[C@@H](NC(=O)c1ccco1)c1ccc(-c2ccccc2)cc1`: the z-score is -0.359 in assay [1]; 0.222 in [2]; -1.05 in [3]; -0.15 in assay [4]; -1.03 in assay [5]; -1.07 in assay [6]. Further, the z-score is -0.168 (inactive) in assay [7]; -0.0532 in assay [8]; 0.0163 in assay [9]; -1.04 (inactive) in [10]; -0.9 in assay [11]; 1.22 (inactive) in [12]. The z-score in assay [13] is -1.52 (inactive); in assay [15], 2.16 (inactive); in [16], 0.505 (inactive); in assay [17] it was -1.05 (inactive); in assay [18], -1.2 (inactive); in assay [19], -1.29. Besides, the composite z-score in [14] was -3.3 (inactive); in [20], 0.773.
Consider `COC(=O)c1c(CC[C@@H](CO)NC(=O)NCCn2cc(C3(O)CCCC3)nn2)oc(C(C)=O)c1C(=O)OC`, for which the z-score in assay [1] is -0.298; in assay [2] it was 0.154; in [3] it was 0.122; in [4], 0.454; in assay [5] it was 0.206; in assay [6] it was -0.0184. Besides, the z-score was -0.543 (inactive) in assay [7]; 0.586 in assay [8]; -0.152 in [9]; -0.957 (inactive) in assay [10]; -0.777 in assay [11]; -0.394 (inactive) in [12]. For the same compound, the z-score was -0.691 (inactive) in assay [13]; 0.173 (inactive) in assay [15]; -0.77 (inactive) in assay [16]; -0.426 (inactive) in assay [17]; -0.828 (inactive) in [18]; -0.581 in assay [19]. Besides, the composite z-score in assay [14] is -0.35 (inactive); in assay [20] it was -0.0343.
As to `C=CCN1C(=O)[C@@]2(CC=C)N=C(c3ccc(OCCCO)cc3)O[C@H]2c2ccccc21`, the z-score in assay [1] is 0.248; in assay [2], 1.68; in assay [3], -0.515; in [4], -3.41; in [5] it was -3.72; in assay [6], 1.62. In addition, the z-score in assay [7] is 2.61 (inactive); in [8], -1.02; in assay [9], -2.1; in assay [10] it was -2.08 (inactive); in assay [11] it was -0.492; in assay [12], -2.87 (inactive). Moreover, the z-score is -3.88 (inactive) in assay [13]; 2.21 (inactive) in assay [15]; 0.113 (inactive) in assay [16]; 1.19 (inactive) in assay [17]; 2.46 (inactive) in assay [18]; -3.54 in assay [19]. For the same compound, the figures for the composite z-score in assay [14] and in [20] were -1.17 (inactive) and 0.0842, respectively.
Regarding `Cc1ccccc1C(O)C1C=CC2C(=O)N(c3ccccc3)C(=O)C2N1Nc1ccc(C(C)C)cc1` (stereo not given), the z-score in [1] was -0.0475; in [2], -0.127; in assay [3], -0.169; in assay [4] it was -0.136; in [5] it was -0.727; in assay [6], -2.15. Further, the z-score was -1.8 (inactive) in assay [7]; -0.754 in assay [8]; -0.0109 in assay [9]; -1.41 (inactive) in [10]; -1.7 in assay [11]; -0.945 (inactive) in assay [12]. Further, the z-score in [13] was -1.31 (inactive); in [15], 0.807 (inactive); in assay [16], 1.93 (inactive); in assay [17], -0.765 (inactive); in assay [18], -1.14 (inactive); in [19], -1.06. The figures for the composite z-score in assay [14] and in assay [20] were 1.82 (inactive) and 1.24, respectively.
Take `CCOC(=O)C[C@H]1[C@H](OC(=O)c2ccc(C(=O)c3ccccc3)cc2)[C@@H](NC(=O)c2ccc3ccccc3c2)c2cc(OCCCO)ccc2N1C(=O)Cc1ccc(OC)cc1`: the z-score in assay [1] was -0.0783; in [2] it was 0.539; in assay [3], 0.294; in assay [4], 0.655; in assay [5] it was 0.39; in assay [6], 1.32. Also, the z-score in [7] was -0.808 (inactive); in assay [8], -0.716; in assay [9], -0.51; in [10] it was 0.0571 (inactive); in assay [11] it was -0.0265; in assay [12], -0.291 (inactive). In addition, the z-score in [13] was 0.238 (inactive); in assay [15], -0.382 (inactive); in assay [16], 0.4 (inactive); in [17], -0.276 (inactive); in [18], 0.471 (inactive); in assay [19] it was 0.287. Besides, the composite z-score was -0.148 (inactive) in assay [14] and -0.12 in assay [20].
